Pf apPOL block: Pf-apPOL inhibitors, biochemical, fluorescence; Recombinant Pf-apPOL, molecular beacon fluorescence, 1.5 h; inhibition, % at 10 µM; 210,000 tested, 0.25% active
mHTT CaM bind: mutant huntingtin-calmodulin interaction inhibitors – biochemical, AlphaScreen, primary screen | AlphaScreen His-mHTT/GST-CaM binding, luminescence | P42858 | 190,000 tested, 3.6% active | inhibition, % at 15 µM
Of the large screens only hits and unclear results are named; the others gave an inactive call; ! = not active in a repeat. Only a selection was taken, and hits are over-represented in it overall. Rule as the data show it: active = inhibition above about 50%; inactive = the rest.

COc1ccc(CNc2ccc(SC)cc2)cc1	none
Cc1[nH][nH]c(=O)c1C(c1ccc(OCc2ccc(Br)cc2)cc1)c1c(C)[nH][nH]c1=O	mHTT CaM bind 52
COc1ccc(C=NCCNC(=O)c2ccc(C)cc2)cc1	none
CCc1cccc(NC(=O)Cc2ccccc2)c1	none
Cc1cc(C(=O)N2CCCC2C(=O)NCc2ccc(F)cc2)no1 (centres undefined)	none
Cc1ccccc1NC(=O)CSc1nccn1-c1cccc(C(=O)Nc2ccccc2)c1	mHTT CaM bind 60
O=C(Oc1c(Cl)cc(Cl)c2cccnc12)N1CCCCCC1	none
COc1ccc(-n2ncc3c(N4CCCC4)nc(C)nc32)cc1	none
O=C1C(Br)=C(Br)C(=O)c2ccccc21	mHTT CaM bind 100.0
Cc1ccc2c(c1)-c1c(ssc1=S)C(C)(C)N2	mHTT CaM bind 52.5 (no result: Pf apPOL block)
COc1cccc(C2N(c3ccc(Cl)c(Cl)c3)C(=O)C3CCCN32)c1 (centres undefined)	mHTT CaM bind 99
C[C@H]1[C@@H](c2ccccc2)Oc2c(Cl)cccc2S(=O)(=O)N1Cc1cccc(F)c1	none
CC(C)NC(=O)c1cc2cc(Br)ccc2[nH]1	none
CC1CCc2c(sc3c2c(=O)n(C)c2nnc(SCc4ccc5c(c4)OCO5)n32)C1 (centres undefined)	none
COc1cc(C(=O)n2c(C)nc3ccccc32)cc(OC)c1OC	mHTT CaM bind 89
CS(=O)(=O)Nc1cccc(NC(=O)c2csc(-c3cc4ccccc4[nH]3)n2)c1	none
CCCC(=O)NC(c1ccc(OC)cc1)c1ccc2cccnc2c1O (centres undefined)	mHTT CaM bind 100
COc1cc(Br)c(Br)cc1N	none (no result: Pf apPOL block)
COc1cc(/C=c2\sc3nc4ccccc4n3c2=O)cc([N+](=O)[O-])c1O	mHTT CaM bind 57
O=[N+]([O-])c1cc2c(cc1C=Nc1ccc(O)cc1)OCO2	none (no result: Pf apPOL block)
NC(=O)c1c(N)sc2c1CCC2	none (no result: mHTT CaM bind)
COc1cc2c(cc1OC)C(COc1cccc(C(F)(F)F)c1)N(C(=O)C1CC1)CC2 (centres undefined)	mHTT CaM bind 95
COc1cc(C=Nc2ccc(Cl)c(Cl)c2)cc(OC)c1OC	none
Cn1c(=O)n(Cc2ccccc2Cl)c2ccccc21	none
COc1cc(C(C[N+](=O)[O-])c2c(-c3ccccc3)[nH]c3ccccc23)cc(OC)c1OC (centres undefined)	mHTT CaM bind 58
O=C1Nc2ccc(Br)cc2/C1=C/c1ccccc1F	none
Cc1nc2cc(N)ccc2s1	none
Cc1ccc(CC(=O)Nc2nnc(C3CC(=O)N(c4ccccc4)C3)o2)cc1 (centres undefined)	none
C=CCNC(=O)c1c[nH]c2ccc(S(=O)(=O)N(C)c3ccc(Cl)cc3)cc2c1=O	mHTT CaM bind 53
COC(=O)c1ccc(CN2CCc3nc(NC(=O)C4CC4)sc3C2)o1	none
Fc1ccc(CN2CCCCC2c2nncn2CC2CC2)cc1 (centres undefined)	none
CN1CCc2cc(C(CNC(=O)C(=O)Nc3cccc(C(F)(F)F)c3)N(C)C)ccc21 (centres undefined)	mHTT CaM bind 53
Fc1ccc(N2Cc3ccccc3C2)cc1	none (no result: Pf apPOL block)
O=C1c2ccccc2C(=O)N1c1cccc(-c2csc(=Nc3ccccc3)n2CCO)c1	none
CC(=O)N(Cc1cc(N)ccc1N(C)C)C(C)C	none
O=[N+]([O-])c1ccc(N2CCCC2)cc1N1CCN(Cc2ccccc2)CC1	mHTT CaM bind 52.6
NNc1nc2ccccc2s1	mHTT CaM bind 86
Cc1ccc(C(=O)N2CCC(CCNS(=O)(=O)c3cccc(Cl)c3C)CC2)cc1	mHTT CaM bind 57.0
O=[N+]([O-])c1cccc(-c2noc(-c3cccc(Br)c3)n2)c1	none
COc1ccc([C@H]2C[C@@H](n3cc(-c4ccc(F)cc4)nn3)[C@H](O)CN2CC2CCCCC2)cc1	none
Cc1cc(OCC(=O)N(C)c2ccc(F)cc2)nc(N2CCCC2)n1	none
COc1ccccc1C1CC(c2ccccc2O)=NC2(CCN(C(C)C)CC2)N1 (centres undefined)	mHTT CaM bind 66
COc1cc2c(cc1OC)C(COc1ccc(F)cc1)N(C(=O)c1ccc(F)cc1)CC2 (centres undefined)	mHTT CaM bind 57
COc1ccc(N=C2SC(C(=O)O)CC(=O)N2Cc2ccc(F)cc2)cc1 (centres undefined)	none
COc1cc(/C=C2\C(C)=C([N+](=O)[O-])CS2(=O)=O)ccc1O	mHTT CaM bind 87
Cc1cccc(CN2CCc3nc(N4CCN(c5ncccn5)CC4)ncc3C2)c1	mHTT CaM bind 100
Nc1ccc(C(=O)c2ccc(N)c(N)c2)cc1N	none
CCN1CCN(CC(=O)N2N=C(c3ccccc3Cl)CC2c2cccn2C)CC1 (centres undefined)	mHTT CaM bind 82
CC(=O)CC1c2cc(F)ccc2C=C(c2ccsc2)N1c1ccc(-c2cccnc2)cc1 (centres undefined)	none
CNC1C(O)C(NC)C2OC3(O)C(=O)CC(C)OC3OC2C1O (centres undefined)	Pf apPOL block 83 (no result: mHTT CaM bind)
O=S(=O)(Nc1ccc(N2CCOCC2)cc1)c1ccc(Cl)cc1	none
Cn1cc(S(=O)(=O)Nc2cccc(Cl)c2)c2cccnc21	none
CC1=NN(c2ccccc2)C(=O)/C1=C/c1ccc[nH]1	mHTT CaM bind 81
Cc1ccnc(Nc2nc(CC(=O)Nc3ccc4c(c3)OCCO4)cs2)c1	none
N#Cc1ccccc1NC(=O)C(=O)NCCc1ccco1	none
Cc1cccc(NC(c2cccc(C)n2)c2ccc3ccc(C)nc3c2O)n1 (centres undefined)	mHTT CaM bind 76
CC(C)N1Cc2cc(C(=O)Nc3ccc4c(c3)CCC4)sc2C1	none
CCOc1ccccc1CN1CCc2nc(N3CCN(c4ccccc4F)CC3)ncc2C1	mHTT CaM bind 66
COc1ccc(C2CC(=O)C3=C(C2)Nc2ccccc2NC3c2cc(Cl)c(O)c(OC)c2)cc1 (centres undefined)	none
O=C(c1ccsc1)N1CCc2c(nc3cc(-c4ccccc4)[nH]n3c2=O)C1	none
CC(=O)C1=C(O)C(=O)N(CC(=O)O)C1c1ccccc1 (centres undefined)	none
CC1(C)CC(N2COc3ccc4c5c(oc4c3C2)C(=O)c2ccccc2C5=O)CC(C)(C)N1	mHTT CaM bind 96!
Cc1ccc(C)n1-c1c(C(=O)O)sc2c1CCCC2	none
COc1ccc(CN2CCc3nc(N4CCC(C)CC4)ncc3C2)cc1	none
COc1ccc(-c2cc(C(=O)O)c3cc(C)ccc3n2)cc1	none
Cc1ccc(NC(=O)N2CCCC2c2ccc(Cl)cc2)cc1 (centres undefined)	none
Cc1cc2cc(CNC(=O)c3c(F)cccc3Cl)ccc2n1C	none
CSc1ccc(N2CC(c3nnc(NC(=O)c4ccccc4C)o3)CC2=O)cc1 (centres undefined)	none
CCOc1ccccc1C1C(C(=O)OC)=C(C)NC2=C1C(=O)CC(C)(C)C2 (centres undefined)	none
CCCn1cc(C2=CCN(S(=O)(=O)c3c(C)nn(C)c3C)CC2)c2cccnc21	none
COc1ccc(C2CC(c3ccc(F)cc3)=NN2C(=O)CN2CCOCC2)cc1 (centres undefined)	mHTT CaM bind 64
COc1ccc(C)cc1NC(=O)c1cc(C)n(CCN(C)C)c1C	mHTT CaM bind 51
COc1ccc(C2CCCN2C(=O)c2cc(-c3ccc(F)cc3)on2)cc1 (centres undefined)	none
COc1ccc(N2CC(c3nnc(NC(=O)Cc4ccc(Cl)cc4)o3)CC2=O)cc1 (centres undefined)	none

Bioassay records: PubChem BioAssay, University of Kansas High Throughput Screening Laboratory
